Data on 8 molecules can be found in PubChem BioAssay (NCI).

Test systems include SK-MEL-2 melanoma; EKVX NSCLC; SN12C renal; UO-31 renal; TK-10 renal; ACHN renal; CAKI-1 renal; A498 renal; CCRF-CEM leukemia; MOLT-4 leukemia; RPMI-8226 leukemia; OVCAR-8 ovarian; OVCAR-5 ovarian; OVCAR-4 ovarian; SK-OV-3 ovarian; IGROV1 ovarian; OVCAR-3 ovarian; HS 578T breast; NCI/ADR-RES ovarian.
Common to all, as to assay: NCI-60 one-dose screen, 48 h (100 = growth as untreated, 0 = no growth, -100 = all killed)
Holding throughout (conditions): 10 µM unless noted

Molecules are shown by their SMILES. Compounds without any hit were thinned out: in the full panel of roughly 83,000, 20% have a hit.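 Each cell line was grown in a 96-well plate and treated with one concentration of compound for 48 hours. Values below 10 were considered active.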 A number with no mark means an inactive call. Activity calls are given as the source filed them.

Take `O=C1/C(=C/c2ccccc2)CCc2nc3ccccc3c(/C=C/c3ccc(Cl)cc3)c21`: the growth was 93.7% in the experiment on SK-MEL-2 melanoma; 79% in the experiment with EKVX NSCLC; 83.5% in the experiment on SN12C renal; 69.1% with UO-31 renal; 145% in the experiment on TK-10 renal; 97.3% in the experiment on ACHN renal. The growth with CAKI-1 renal was 83.7%; in the experiment on A498 renal, 92.1%; in the experiment on CCRF-CEM leukemia it was 84.1%; with MOLT-4 leukemia, 80.3%; with RPMI-8226 leukemia, 75.9%; in the experiment on OVCAR-8 ovarian, 87.7%. Further, the growth is 108% in the experiment with OVCAR-5 ovarian; 80.5% in the experiment on OVCAR-4 ovarian; 81.8% with SK-OV-3 ovarian; 72.3% in the experiment on IGROV1 ovarian; 90.1% in the experiment with OVCAR-3 ovarian; 104% in the experiment on HS 578T breast. The growth in the experiment with NCI/ADR-RES ovarian is 89.4%.
`C=C(C)[C@@H]1CC[C@]2(C)[C@H](CC=C3[C@@H]4CC(C)(C)CC[C@]4(C(N)=O)CC[C@]32C)[C@@]1(C)CCC#N`: the growth was -0.287% (active) in the experiment with SK-MEL-2 melanoma; 46.1% in the experiment on EKVX NSCLC; -48.1% (active) in the experiment with SN12C renal; 17.6% in the experiment on UO-31 renal; 12.7% in the experiment on TK-10 renal; 20.8% with ACHN renal. Besides, the growth is 18.4% in the experiment with CAKI-1 renal; 7.55% (active) in the experiment with A498 renal; 39.8% with CCRF-CEM leukemia; 24.1% in the experiment on MOLT-4 leukemia; 6.44% (active) in the experiment on RPMI-8226 leukemia; 26.5% in the experiment with OVCAR-8 ovarian. Also, the growth in the experiment with OVCAR-5 ovarian is 47%; with OVCAR-4 ovarian, 20%; in the experiment on SK-OV-3 ovarian, 48.1%; with IGROV1 ovarian it was 53.1%; in the experiment with OVCAR-3 ovarian, 23.5%; in the experiment with HS 578T breast, 51%. The growth in the experiment on NCI/ADR-RES ovarian is 35%.
Turning to `CC1=C([Se]CC(OC(=O)CC[Se]c2ccccc2)C(=O)NCCCCCC(=O)OCc2ccccc2)C(=O)c2ccccc2C1=O` (configuration not stated), the growth with SK-MEL-2 melanoma is 47.8%; with EKVX NSCLC, 27.1%; with SN12C renal, 13.4%; in the experiment with UO-31 renal, 15.4%; with TK-10 renal it was 40.9%; in the experiment with ACHN renal, 23.8%. Further, the growth in the experiment on CAKI-1 renal was 32.2%; in the experiment with A498 renal, 71.9%; in the experiment with CCRF-CEM leukemia, 9.75% (active); in the experiment with MOLT-4 leukemia it was 17.1%; in the experiment with RPMI-8226 leukemia, 49.1%; with OVCAR-8 ovarian, 10.6%. The growth is 39.7% in the experiment on OVCAR-5 ovarian; 42.5% in the experiment with OVCAR-4 ovarian; 39.4% in the experiment with SK-OV-3 ovarian; 15.9% in the experiment on IGROV1 ovarian; -3.7% (active) in the experiment on OVCAR-3 ovarian; -13.4% (active) in the experiment with HS 578T breast. Also, the growth in the experiment with NCI/ADR-RES ovarian was 11.9%.
For `Cc1ccccc1NC(=O)N/C(N)=N/c1nc(C)c(C)s1`, the growth in the experiment with SK-MEL-2 melanoma was 53.9%; with EKVX NSCLC it was 55%; in the experiment on SN12C renal, 39.7%; in the experiment with UO-31 renal, 54.9%; in the experiment with TK-10 renal, 70.3%; in the experiment on ACHN renal, 46.5%. Besides, the growth with CAKI-1 renal is 31.1%; in the experiment on A498 renal it was -17.7% (active); in the experiment on CCRF-CEM leukemia, 13.3%; in the experiment on MOLT-4 leukemia, 30.1%; in the experiment on RPMI-8226 leukemia it was 6% (active); with OVCAR-8 ovarian it was 30.8%. Moreover, the growth with OVCAR-5 ovarian is 41.4%; in the experiment on OVCAR-4 ovarian, 49.7%; with SK-OV-3 ovarian, 45.2%; in the experiment with IGROV1 ovarian it was 36.2%; in the experiment with OVCAR-3 ovarian, -1.03% (active); with HS 578T breast it was 23.6%. In the experiment on NCI/ADR-RES ovarian, the growth is 9.02% (active).
As for `COc1ccc(OC)c(-c2c(C#N)c(-c3ccc(Cl)cc3)nc3c2c(-c2ccccc2)nn3-c2ccccc2)c1`, the growth in the experiment with SK-MEL-2 melanoma was 102%; in the experiment with EKVX NSCLC, 102%; with SN12C renal it was 95%; with UO-31 renal, 81.4%; with TK-10 renal, 103%; in the experiment with ACHN renal, 102%. Moreover, the growth in the experiment with CAKI-1 renal was 67.9%; with A498 renal, 113%; in the experiment with CCRF-CEM leukemia it was 98.8%; in the experiment on MOLT-4 leukemia, 86.1%; in the experiment on RPMI-8226 leukemia, 95.8%; in the experiment with OVCAR-8 ovarian it was 101%. Moreover, the growth in the experiment with OVCAR-5 ovarian was 101%; in the experiment on OVCAR-4 ovarian, 102%; with SK-OV-3 ovarian, 100%; in the experiment on IGROV1 ovarian, 108%; in the experiment on OVCAR-3 ovarian, 107%; in the experiment with HS 578T breast it was 100%. Besides, the growth in the experiment with NCI/ADR-RES ovarian is 99.6%.
As to `COc1ccc(/C=C/c2c(C(=O)/C=C/c3cccs3)c(C)nc3ccccc23)cc1`, the growth is 89.6% in the experiment with SK-MEL-2 melanoma; 84.8% in the experiment on EKVX NSCLC; 79.1% in the experiment with SN12C renal; 56.4% in the experiment with UO-31 renal; 116% in the experiment with TK-10 renal; 82.2% in the experiment with ACHN renal. In addition, the growth with CAKI-1 renal was 57.2%; with A498 renal it was 53.3%; with CCRF-CEM leukemia, 64.5%; with MOLT-4 leukemia, 60.1%; in the experiment with RPMI-8226 leukemia, 56.6%; with OVCAR-8 ovarian, 77%. Further, the growth is 97% in the experiment with OVCAR-5 ovarian; 68.7% with OVCAR-4 ovarian; 79.7% in the experiment with SK-OV-3 ovarian; 46% in the experiment on IGROV1 ovarian; 83.6% in the experiment with OVCAR-3 ovarian; 84.1% in the experiment on HS 578T breast. The growth in the experiment on NCI/ADR-RES ovarian was 74.1%.
For `O=C(NCCc1ccc(O)c(O)c1)C12CC3CC(CC(C3)C1)C2`, the growth with SK-MEL-2 melanoma is 66.7%; with EKVX NSCLC, 111%; in the experiment on SN12C renal, 96.7%; in the experiment on UO-31 renal it was 66.2%; in the experiment with TK-10 renal, 90.3%; in the experiment with ACHN renal, 90.7%. The growth with CAKI-1 renal is 51.5%; in the experiment on A498 renal, 101%; with CCRF-CEM leukemia, 23.7%; in the experiment with MOLT-4 leukemia it was 72.9%; in the experiment with RPMI-8226 leukemia, 22.5%; in the experiment on OVCAR-8 ovarian it was 95.6%. Further, the growth in the experiment with OVCAR-5 ovarian was 66.3%; in the experiment with OVCAR-4 ovarian, 87.3%; in the experiment on SK-OV-3 ovarian, 86.7%; with IGROV1 ovarian, 56.1%; in the experiment on OVCAR-3 ovarian it was 86%; in the experiment on HS 578T breast, 83.3%. The growth with NCI/ADR-RES ovarian was 61.1%.
As to `CN(c1ccccc1)c1ccc2c(c1)OCCC21CC1Nc1cnccc1C(=O)O` (configuration not stated), the growth is 97.5% with SK-MEL-2 melanoma; 93.1% with EKVX NSCLC; 82.9% in the experiment on SN12C renal; 87.4% with UO-31 renal; 79.5% with TK-10 renal; 66.7% with ACHN renal. The growth with CAKI-1 renal is 76.3%; with A498 renal, 59.7%; with CCRF-CEM leukemia, 47.2%; in the experiment with MOLT-4 leukemia, 45.8%; with RPMI-8226 leukemia, 82.6%; in the experiment with OVCAR-8 ovarian, 54.9%. Also, the growth with OVCAR-5 ovarian was 96.2%; in the experiment with OVCAR-4 ovarian it was 75.3%; in the experiment with SK-OV-3 ovarian, 69.1%; in the experiment on IGROV1 ovarian it was 75.1%; in the experiment on OVCAR-3 ovarian, 77.1%; in the experiment with HS 578T breast, 80.8%. In the experiment with NCI/ADR-RES ovarian, the growth was 73.8%.
